The source of these data is PubChem BioAssay AID1347076 (National Center for Advancing Translational Sciences (NCATS), 2019).

Each structure is given as a SMILES string. The campaign covered roughly 400,000 compounds. About 13,000 (3.2%) were called active. Not shown: some 18% with an inconclusive outcome. Calls come from the whole dose curve; as a rule, active = well fitted cell-killing curve with a large enough effect; inconclusive = small, poorly fitted or top-dose-only effect, or effect the other way; inactive = flat fitted curve, though single readings scatter. The sample as a whole holds a higher share of actives than the screen did.
% is set by controls: 0 for no effect and ±100 for the full control effect; potency is the fitted concentration of half-maximal effect.

This experiment is described as follows: qHTS assay for MDR1-selective chemotherapeutics: Primary screen using the drug-selected MDR subline cells KB-V1. Note: nearly all actives have a fitted effect of over 60% in size. The note with it: KB-V1 MDR cells viability, CellTiter-Glo, 72 h; series mostly up to 46.1 µM; activity change, negative = cytotoxicity: at the top concentration. An excerpt:
A prime difficulty in effectively treating cancer is the development of cellular resistance to multiple structurally unrelated anticancer drugs, a phenomenon known as multidrug resistance (MDR). […] Numerous strategies to overcome P-gp-mediated MDR have been explored, including the design of drugs that evade recognition and efflux, and development of inhibitors to block efflux and restore drug accumulation. […] An alternative approach is to exploit resistance by identifying drugs that target MDR cells over the non-resistant parental cells from which they were selected. […] The development of MDR1-selective agents represents a new strategy for resolving multidrug resistance, as it remains a long-standing clinical challenge for cancer chemotherapy.
Our goal is to identify compounds that selectively kill P-gp-expressing MDR cells. We will identify MDR1-selective compounds by comparing toxicity of compounds in the screening library against parental, drug-naive (KB-3-1) adenocarcinoma cells as well as their drug-selected MDR sub-line (KB-V1). The differential toxicity of compounds against these two cell lines will be used to identify MDR1-selective compounds, whose cytotoxicity is potentiated, rather than diminished, by P-gp expression. This assay will be utilized to conduct a quantitative high-throughput screen (qHTS) in collaboration with the NIH Chemical Genomics Center to identify selective agents, and probe hits arising from the screen will be validated using secondary assays and characterized through a well-established follow-up research program. This screen was run against the entire NCGC library collection of about 400,000 compounds.
NIH Molecular Libraries Probe Production Network [MLPCN]
NIH Chemical Genomics Center [NCGC]
PI: Michael Gottesman, National Cancer Institute, NIH
Briefly, 5 microL of media containing either KB-V1 cells (columns 1-2, 4-48) are dispensed into Greiner white, treated solid-bottom 1536-well assay plates (media-only control is added to column 3). Compounds are then transferred via Kalypsys pin tool equipped with 1536-pin array (10 nL slotted pins, V&P Scientific, San Diego, CA). Following addition of compound, the plates are incubated at 37 degrees C for 72 hours. CellTiter-Glo (2.5 µL/well) is then added, and the plates are read in a ViewLux reader (Perkin-Elmer, clear luminescence filter, 1 second exposure, 1x binning) following a 10 minute incubation. All cells are dispensed in DMEM phenol-red free media containing 10% FBS.
Library plates were screened starting from the lowest and proceeding to the highest concentration. Vehicle-only plates, with DMSO being pin-transferred to columns 5-48, will be inserted uniformly at the beginning and the end of each library in order to monitor and record any shifts in the background, which can be affected by reagent dispensers or loss in enzyme activity over time. Screening data will be corrected, normalized, and concentration-effect relationships will be derived by using publicly-available NCGC, NCATS curve fitting algorithms (http://ncgc.nih.gov/pub/openhts).
On to `CC1=C(C(=O)Nc2ccccc2Cl)C(c2cccs2)n2ncnc2N1` (stereo not given), for which the “activity change, negative = cytotoxicity” value is -6.43% (inactive). Regarding `COc1ccc(CSc2nc(N3CCOCC3)c3c(c2C#N)CC(C)(C)OC3)cc1`, the “activity change, negative = cytotoxicity” value was -7.53% (inactive). On the same count and under the same terms, the figure for `COc1cc(C)c(CN2CCN(C(=O)CCC(=O)c3ccc(C)s3)CC2)cc1OC` is -26.6% (inactive); for `COc1cccc(/C=C/C(=O)OCC(=O)N2CCN(c3ccccc3)CC2)c1` it is -12.1% (inactive).

With `COC(=O)c1ccc(C(=O)OC)c(NC(=S)N2CCN(c3cc(Cl)ccc3C)CC2)c1`, the Potency is 20.6 µM (active).

Consider `O=C(c1cccs1)C1C(c2ccc(Br)cc2)NC(=S)NC1(O)C(F)(F)F` (stereo not given), for which the Potency was 20.6 µM (active). For the compound `CCOC(=O)COc1ccc([N+](=O)[O-])cc1`, the “activity change, negative = cytotoxicity” value is -5.01% (inactive). `O=C(Nc1ccc(Br)cn1)c1ccc([N+](=O)[O-])o1`: the “activity change, negative = cytotoxicity” value is -28.8% (inactive).

Turning to `CCOc1ccc(-c2cc3nc(C4CCN(C(=O)OC(C)(C)C)CC4)c(C(=O)Nc4cccc(CC)c4)cn3n2)cc1`, the “activity change, negative = cytotoxicity” value is 11.3% (inactive). As for `CCCCCCCCN1C(=O)[C@H](CC(=O)NCc2cccc3ccccc23)C[C@@]2(C(=O)OC)CCCCC=C12`, the “activity change, negative = cytotoxicity” value was -23.6% (inactive).

For `O=C(c1c(F)cccc1F)N1CCN(S(=O)(=O)c2ccc3c(c2)OCCO3)CC1`, the “activity change, negative = cytotoxicity” value is 0% (inactive). The same measure, in the same setting: the figure for `COc1ccc(-n2nnnc2SCc2nc(N)nc(N3CCOCC3)n2)cc1` is -2.46% (inactive); for `COc1cc2ccccc2cc1C(=O)Nc1ccc(S(=O)(=O)Nc2cc(C)on2)cc1` it is -2.9% (inactive); for `CCCNC(=O)C1CC(=O)N(c2ccc(OCc3ccccc3)cc2)C1` (stereo not given) it is -19.5% (inactive). In the case of `CCCS(=O)(=O)c1c(Nc2ccccc2C)sc(C(=O)c2ccccc2)c1N`, the “activity change, negative = cytotoxicity” value is -18.5% (inactive).

As to `O=C(CSc1ccc(-c2ccco2)nn1)NCc1ccc2c(c1)OCO2`, the “activity change, negative = cytotoxicity” value was -23.5% (inactive). Turning to `C[C@H](CO)N1C[C@H](C)[C@@H](CN(C)C(=O)C2CCCCC2)OCc2cnnn2CCCC1=O`, the “activity change, negative = cytotoxicity” value was 0% (inactive). Take `CCC(=O)Nc1sc(C(=O)Nc2ccccc2)c(C)c1C(=O)OC`: the “activity change, negative = cytotoxicity” value was -14.2% (inactive).

Turning to `CC(=O)c1ccc(Nc2nc(C(N)c3ccccc3)cs2)cc1` (stereo not given), the “activity change, negative = cytotoxicity” value was -0.67% (inactive). As for `C[C@H](NC(=O)CC[C@H]1O[C@@H](n2ccc(=O)[nH]c2=O)[C@H](O)[C@@H]1O)c1cccc2ccccc12`, the “activity change, negative = cytotoxicity” value is 14.5% (inactive). Take `CC(C)(C)OC(=O)NNc1c2ccccc2nc2ccccc12`: the Potency is 9.2 µM (active). Regarding `COc1cc(OC)cc(C(=O)N[C@H](C(=O)Nc2nc3ccccc3[nH]2)C(C)C)c1`, the Potency was 14.6 µM (active). For the compound `O=C(OCc1cn([C@H]2C[C@H](c3ccccc3)N(C(=O)c3cccs3)C[C@@H]2O)nn1)c1ccccc1`, the “activity change, negative = cytotoxicity” value was 13.1% (inactive). Take `O=C(Cc1cccs1)N1CCCC(c2nc(-c3ccc(S(=O)(=O)N4CCCC4)cc3)no2)C1` (stereo not given): the Potency was 20.6 µM (active). Regarding `Cc1ccc(C)c(N2CCN(C(=O)CN3C(=O)COc4ccc(S(=O)(=O)N5CCCCCC5)cc43)CC2)c1`, the “activity change, negative = cytotoxicity” value was -1.22% (inactive). For `O=C(COc1ccccc1F)NNC(=O)c1ccc(N2CCCCC2)c([N+](=O)[O-])c1`, the Potency was 16.4 µM (active). Regarding `NC(=O)Cc1nc2scc(-c3ccc(Cl)cc3)c2c(=O)[nH]1`, the “activity change, negative = cytotoxicity” value is 34.2% (inactive).

Take `C[C@@H]1CN([C@@H](C)CO)C(=O)c2c(c3ccccc3n2C)-c2ccccc2CO[C@H]1CN(C)C(=O)C1CC1`: the “activity change, negative = cytotoxicity” value is 2.91% (inactive).

Turning to `CCc1cc2c(NC3CCCC3)ncnc2s1`, the “activity change, negative = cytotoxicity” value was 2.62% (inactive). Turning to `CCOc1ccc(NS(=O)(=O)c2ccc(C(=O)NCC3CCCO3)cc2)cc1` (stereo not given), the “activity change, negative = cytotoxicity” value was -27.3% (inactive). On the same count and under the same terms, the figure for `CSCCC(c1nnnn1Cc1ccccc1)N1CCN(C/C=C/c2ccccc2)CC1` (stereo not given) is -8.22% (inactive); for `Cc1ccc(Cc2nc3ccccc3nc2SCC(=O)Nc2cccc(C(F)(F)F)c2)cc1` it is 0% (inactive). Regarding `CSC1=NN(c2ccccc2)CN(c2ccccc2)N1C`, the “activity change, negative = cytotoxicity” value was -10.4% (inactive).

Regarding `COCCCNC(=O)CNC(=S)N(Cc1cc(OC)c(OC)c(OC)c1)C1CCCC1`, the Potency was 20.6 µM (active).

Consider `CCOc1ccccc1CNS(=O)(=O)c1cc(-c2cc(C)no2)ccc1C`, for which the “activity change, negative = cytotoxicity” value was -25.9% (inactive).

For `CCc1nc2ccc(C(=O)N3CCC(O)(Cc4ccccc4)CC3)cn2c1N(C)C(=O)Cc1ccccc1`, the “activity change, negative = cytotoxicity” value is 19.7% (inactive). `CCCNC(=O)C1(C)CCCN(Cc2cccc(C(F)(F)F)c2)C1` (stereo not given): the “activity change, negative = cytotoxicity” value was 3.51% (inactive). In the case of `COc1ccc(C/C(N)=N/OC(=O)c2ccco2)cc1OC`, the “activity change, negative = cytotoxicity” value is -7.55% (inactive). Turning to `COc1ccc(S(=O)(=O)N2CCCCC2c2cc(C(=O)NCc3ccc(F)cc3)no2)cc1` (stereo not given), the “activity change, negative = cytotoxicity” value was -24.5% (inactive). In the case of `FC(F)(F)c1ccccc1Cc1c(-c2ccccc2)nc2c3ccccc3ccn12`, the “activity change, negative = cytotoxicity” value was 5.23% (inactive). Turning to `CCOc1ccc(C(=O)NCC(=O)N2CCN(c3ccc(C(F)(F)F)cn3)CC2)cc1`, the “activity change, negative = cytotoxicity” value was 5.85% (inactive). Same read-out and setting: the result for `O=c1[nH]c(=O)n(Cc2ccco2)c2c1C(C(F)(F)F)(C(F)(F)F)N=C(c1ccco1)N2` reads -26.4% (inactive); that for `CCc1nc2c(=O)[nH]cnc2o1`, 19.1% (inactive). On to `COc1ccccc1CCNC(=O)C(=O)NCCC1CCCCN1S(=O)(=O)c1cccs1` (stereo not given), for which the “activity change, negative = cytotoxicity” value was -9.95% (inactive).

For `CC1(C)Cc2c(C#N)c(SCc3nc4ccccc4[nH]3)nc(N3CCOCC3)c2CO1`, the Potency is 9.2 µM (active).

Consider `Cc1c(CN2CC[C@@H](N3CCN(c4ccccn4)CC3)[C@H](O)C2)[nH]c2ccc(F)cc12`, for which the “activity change, negative = cytotoxicity” value is 19.3% (inactive). As for `Cc1ccccc1C1=NC(C(F)(F)F)(C(F)(F)F)c2c(n(-c3ccc(F)cc3)c(=O)[nH]c2=O)N1`, the Potency is 14.6 µM (active).

Take `COc1ccc(C2NC(=O)N(C)C3=C2C(=O)N(c2ccc(C(=O)O)cc2)C3)cc1` (stereo not given): the “activity change, negative = cytotoxicity” value is 5.43% (inactive). Take `CC(OC(=O)c1cccnc1Cl)C(=O)NC1CCCCC1` (stereo not given): the “activity change, negative = cytotoxicity” value is 2.47% (inactive). Regarding `CCOC(=O)C1=CC[C@@H](c2ccccc2)N(S(=O)(=O)c2ccc(C)cc2)[C@H]1c1ccc(CC)cc1`, the “activity change, negative = cytotoxicity” value is -16.3% (inactive). Still for that read-out and setting: the result for `COc1ccc(C(=O)NC2CC(C)(C)Cc3c2cnn3-c2ccccc2)c(OC)c1` (stereo not given) reads -23.7% (inactive); that for `COc1ccc2c(c1)C(SCC(=O)NCc1ccccc1)CC(C)(C)O2` (stereo not given), -13.6% (inactive). As to `Cc1cccc(C(=O)NCCc2nc3ccccc3n2Cc2ccccc2Cl)c1`, the “activity change, negative = cytotoxicity” value was -0.81% (inactive). In the case of `COC(=O)CN(c1nc(C)c(Cl)c(OC)n1)S(=O)(=O)c1ccc(C)cc1`, the Potency was 13 µM (active). Take `CC(C)(C)c1ccc(C(=O)NCCC(=O)NCc2ccco2)cc1`: the “activity change, negative = cytotoxicity” value is -16.8% (inactive). As for `Cc1c(C(=O)NCc2ccccc2)cnn1-c1ccccc1`, the “activity change, negative = cytotoxicity” value is -2.59% (inactive). As to `CC1(C(=O)Nc2cccnc2)Cc2c(-c3ccccc3)ccnc2O1` (stereo not given), the “activity change, negative = cytotoxicity” value is 0.0523% (inactive). For `Cn1cccc1/C=N/NC(=O)c1ccc(OC(F)(F)C(F)F)cc1`, the “activity change, negative = cytotoxicity” value is 13.2% (inactive). Consider `Cc1ccc2[nH]c(=O)c(COC(=O)c3ccccn3)cc2c1`, for which the Potency is 16.4 µM (active).

On to `Cc1ccc2nc(CNC(=O)c3ccccc3)[nH]c2c1`, for which the “activity change, negative = cytotoxicity” value was 9.02% (inactive).
